Source: PubChem BioAssay (Sanford-Burnham Center for Chemical Genomics)
The list is not random: actives were taken first. Their share in the collection is about 28%.
CYP2C9 inh – human CYP2C9 inhibition; P11712; AID 777; inhibition, % at 5 µM; CYP2C9 Supersomes, luciferin-H conversion, luminescence; actives 20% (n = 96,000);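 active = blocking of liver enzyme CYP2C9 beyond about 50% at 5 µM, limit read from the data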
Target sequence (P11712 whole entry, looked up): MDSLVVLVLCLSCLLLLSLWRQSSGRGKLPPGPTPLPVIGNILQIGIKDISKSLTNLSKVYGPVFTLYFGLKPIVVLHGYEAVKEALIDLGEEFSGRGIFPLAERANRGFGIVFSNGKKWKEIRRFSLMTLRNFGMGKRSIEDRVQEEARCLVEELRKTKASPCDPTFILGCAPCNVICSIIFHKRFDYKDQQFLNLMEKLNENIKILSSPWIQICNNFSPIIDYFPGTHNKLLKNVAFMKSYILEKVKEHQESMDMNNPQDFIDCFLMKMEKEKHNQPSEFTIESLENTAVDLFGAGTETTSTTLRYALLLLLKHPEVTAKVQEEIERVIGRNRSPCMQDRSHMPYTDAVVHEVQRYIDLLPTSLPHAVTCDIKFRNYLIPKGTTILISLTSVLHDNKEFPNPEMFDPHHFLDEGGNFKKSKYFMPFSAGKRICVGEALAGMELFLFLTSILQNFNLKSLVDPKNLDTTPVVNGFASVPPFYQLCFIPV
CYP2C19 act – activators of human cytochrome P450 2C19. activation factor at 5 µM. 96,000 tested, under 10 active. recombinant CYP2C19, luciferin-H EGE luminescence; hits give high values; 0 = fully inhibited enzyme, 1 = untreated enzyme. P33261. AID 1025;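 active = activation factor of at least 2 at 5 µM in the primary screen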;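 also: 0 = wells with 2.5 mM tranylcypromine and 1 = vehicle-only wells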
Mac1 fbg enh – increases human CD11b/CD18 adhesion to fibrinogen | K562 CD11b/CD18 adhesion to fibrinogen, ATPlite luminescence | activation, % at 10 µM | actives 0.07% (n = 93,000);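 active = 10 µM primary screen giving 50% or more activity, confirmed by 40% or more on retest at that dose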
CYP2C19 inhib – human CYP2C19 inhibition; inhibition, % at 5 µM; AID 778; actives 21% (n = 96,000); CYP2C19 Supersomes, luciferin-H EGE luminescence, 30 min;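 active = CYP2C19 inhibition above a set limit at 5 µM in the primary screen, cut at about 50% in these data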;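 also: plate controls were negative control wells for no effect and 2.5 mM tranylcypromine positive control for full effect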
Mac1 fbg inh – CD11b/CD18-fibrinogen binding inhibition. K562 CD11b/CD18 adhesion to fibrinogen, ATPlite luminescence; Mn2+ added to activate the integrin. AID 1497. inhibition, % at 10 µM. P05107+P11215. actives 0.54% (n = 93,000);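 active = primary inhibition of 50% or more at 10 µM, then 40% or more on retest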
CYP2C9 act – increases human cytochrome P450 2C9 activity; P11712; actives 1.4% (n = 96,000); AID 1024; recombinant CYP2C9, luciferin-H conversion, luminescence; hits give high values; factor 1 = untreated enzyme, 0 = blocked; activation factor at 5 µM;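 active = activation factor of 2 or more for CYP2C9 at a 5 µM dose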;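 also: 0 = sulfaphenazole-blocked wells and 1 = vehicle-only wells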
Starred values were filed as active, the others as inactive; . = not tested or not shown.

SMILES	CYP2C9 inh	CYP2C19 act	Mac1 fbg enh	CYP2C19 inhib	Mac1 fbg inh	CYP2C9 act
CC(=O)c1cc(F)c(N2CCN(C(=O)c3ccco3)CC2)cc1C	25	0.4	0	60*	6	0.7
COc1ccc(NC(=O)CSc2nnc(-c3ccncc3)n2CC2CCCO2)c(OC)c1 (configuration not stated)	28	0.4	7	60*	-34	0.7
O=C(O)C1=C(C(=O)N2CCN(C(=O)c3ccco3)CC2)CCCC1	4	1	3	0	-6	1
O=C(NCCN1CCOCC1)c1ccc(F)cc1	-20	0.9	0	9	0	1.2
COc1ccc(-c2noc(CCC(=O)NCCCN3CCC(C)CC3)n2)cc1	2	1	-1	0	-4	1
O=C(NC1CCN(C(=S)NCc2ccco2)CC1)C12CC3CC(CC(C3)C1)C2	30	0.3	3	67*	-24	0.7
CCCCNC(=O)c1cc2nc3c(c(C(F)(F)F)n2n1)CCc1ccccc1-3	21	1	.	3	.	0.8
CCc1c(C)sc(NC(=O)OC)c1C(=O)N1CCCCC1	-2	0.5	1	52*	-4	1
O=C1CC(NCc2ccncc2)C(=O)N1c1ccc(Cl)cc1 (configuration not stated)	82*	0.1	-5	88*	-1	0.2
O=S(=O)(/C=C/c1ccccc1)N1CCN(c2cccc(Cl)c2)CC1	76*	0.1	9	93*	4	0.2
O=c1ccc(Cc2ccccn2)n[nH]1	-12	1.2	-3	-18	9	1.1
Cn1c(C(O)c2ccc(Cl)cc2)nc(Cl)c1Cl (configuration not stated)	15	0.1	-2	91*	-1	0.9
COC(=O)c1cc2c(C)nn(-c3ccccc3)c2s1	10	0.5	2	52*	-10	0.9
CCCCNC(=O)c1onc(CSc2cccc(C)c2)c1C(=O)O	76*	0.9	-4	10	5	0.2
CCCOc1ccc(-c2nc(=S)[nH][nH]2)cc1	25	0.9	-1	13	-15	0.8
O=C(CCCn1c(=S)[nH]c2cc3c(cc2c1=O)OCO3)N1CCN(c2ccccc2)CC1	80*	0.8	0	21	-11	0.2
Cc1occc1C(=O)NNC(=O)NC12CC3CC(CC(C3)C1)C2	-4	0.8	-2	15	-7	1
C=CCSc1nc2ccccc2n1C(=O)/C=C/c1ccc(OC)c(OC)c1	34	0.7	.	28	.	0.7
Cc1ccc(C(=O)n2c(-c3ccccc3)cnc2SCC(=O)Nc2ccccc2)cc1	.	.	-2	.	2	.
O=C(Nc1nc(-c2ccc(S(=O)(=O)N3CCOCC3)cc2)cs1)c1ccccc1	48	0.9	15	9	-3	0.5
O=C(NCc1ccccn1)c1cn(-c2ccccc2)nc1-c1ccc(Cl)cc1	.	.	-3	.	-3	.
CCN(CC)S(=O)(=O)c1cccc(-c2nnc(SCC(=O)c3cc(C)n(C)c3C)o2)c1	34	0.8	-1	20	8	0.7
C=CCc1cccc(CNc2c(C)n(C)n(-c3ccccc3)c2=O)c1O	12	0.4	6	56*	1	0.9
COc1ccc(-c2noc(CSc3nc4sc(C)c(C)c4c(=O)n3-c3ccccc3)n2)cc1	.	.	16	.	5	.
COc1ccc(C2=Nn3c(nnc3-c3ccc(OC)cc3)SC2)cc1	52*	0.8	-2	22	19	0.5
CCOc1ccccc1OCCCCN1CCCC1	12	0.9	4	8	-6	0.9
COc1ccc(N2CCN(C(=O)C3CCC(Cn4c(=S)[nH]c5ccccc5c4=O)CC3)CC2)cc1 (configuration not stated)	81*	0.2	-2	83*	29	0.2
COc1ccc(C2C(C(=O)c3ccc(C)o3)=C(O)C(=O)N2c2cc(C)on2)cc1OC (configuration not stated)	14	1	-5	1	-21	0.9
CCOC(=O)c1cn2nc(-c3ccc(OC)cc3)cc2nc1C1CCN(C(=O)OC(C)(C)C)CC1	63*	0.8	-11	20	-6	0.4
Cc1ccc(-c2nnn(CC(=O)N(CC(=O)NC3CCCC3)c3cnc4ccccc4c3)n2)o1	77*	0.6	0	44	12	0.2
